System: RXRa DBDmut IVT, anti-RXR (DBD mutation: RXRa K156A/R161A, NR concentration 90 nM)
Assay: PBM binding z-score (relative to random genomic background probes); higher = stronger binding; sequences stand for … in GC…GCGATTGACAGCGTAGAATGAAGG
In short: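 Regression normalization was applied to scanned fluorescence from custom Agilent 4×180K protein-binding microarrays. Before scanning, arrays were incubated 1 h with ligand-free nuclear receptor dimers, and binding was detected with antibodies against each partner (one per run). Binding z-scores use the random background probes as reference.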

Sequence	PBM binding z-score
ATATGTAGGTTATCGGGTCATTCAGTTTGCGCAT	1.87
TAGCCTAGGTCATGCGGGCTAGTATAGTGTCGGC	0.197
TTACCAAGGTGAAGTTCGTTGATCCCTCTGTAGA	1.02
TCAGACAGGTGAACGTAACTCAGGTACGCAGTCG	0.94
CCAGACAGGTGAGAAGGTAACTCATCCTCGATTA	0.48
TCTATTAGTTGATTAGGGCCACCGAAACAGCGGA	1.19
CCTTACGGGTCAAAGTTATAGCACGGGTGGTACG	1.42
CCTAGCAGGCCAATCTGGGTCACTCACGGCTTGA	0.336
CCGAGTAGGTTTTGGGGCATTCAGGCAACGGTGA	0.218
TAGCCTAGGTCATGGGGCCAGTATAGTACGCATC	0.621
CCGATTAGGTTATGGGGCATTCAGGCAACGGTGA	0.4
CGAACGAGCGCATGAGTTGATAGCAAATGCCGAT	0.162
CGTCCAAGGTCATAGGAGGTCTGTGAAGACAGAT	3.7
CGTCCAAGGTCATAGGATGTCAGTGAAGACAGAT	3.93
ACTAGCAGGCCAAGGGTCACTCATGATTAGTCCG	0.479
CCTCTTAGTTGACCATAAGGGCAACCGAAGCTCG	0.285
ATATGTAGGTTACATCCGGGGCATTCAGGCTATG	0.51
CCTAGCAGGCCAATCTGGGCCACTCAAGGCTTGA	-0.177
CGTCCTAGGTCAAGGTCAGTGAAAGAGACTCGAA	2.02
GGAACGAGGGCAAGTTGGTAGCAGAGTTTGATGG	2.05

Sequence	PBM binding z-score
ACAGACAGGTGAGTGAAGGTTACTCAGCTGGACG	-0.643
ACTTACGGGTCAACGAGGTGATAGCACGCGTATA	2.19
AGAACGAGGACACGCTGAGTTGATAGCAGAGTAG	0.835
AGAACGAGGGCAATGTGTTGATAGCACGGGTGGC	1.74
ACTTACGGGTCAACGAGGTTATATCACGCGTATA	2.74
GCTCGAAGGACAAGGTCAGAGCTTTGTCCGTAGA	0.0106
CCTACTGGGCCATCCGGTCATTGATATCAACGTT	-0.598
TTTATTAGTTGATTAGGGCAACCGAAACAGCGGA	0.442
CCTTACGGGTCACGAGGGTATAGCACGACGAGCG	0.613
CTCGAAAGGTCGGTTGAGATGAGTATACGGATAA	0.887
GTTATTAGTTGAAAGGGCAACCGAATGATTCTCG	1.16
ATCTCTAGGTAAGACGCAGTTCAGTGAAGAACGC	0.0393
TCACATAGGTAAACAGGTGAAAGTCCGTAAGTTA	0.731
ATGGAAAGGTCGACGAGGTGAGTATACACCGTTT	0.942
CTACCAAGGTGATCAAGGTCGTTGATTACTATTC	1.42
ATCGAAAGGTCGTGAGGTGAGAATACAGAAAGGC	1.28
CCTAGTTGGTCAAGGTTACACACGCTATAGGTAC	1.24
TCTAGTTGGTCACTGAGGTCACACACGACGGGTA	1.56
AGAACGGGGGCACGCTGAGTTGATAGCAGAGTAG	2.78

— the supplement of paper PMC6555819
